Measurements reported in PubChem BioAssay (EPA / NIEHS).
Results filed as inconclusive are left out. The source made the active and inactive calls. Rule for the calls, unless noted: active = hit-call score of the fitted dose curve at least 0.9, where 1 is the maximum; inactive = score below 0.9.

Experiments:
[1] = CCTE_Shafer_MEA_dev_firing_rate_mean: CCTE's Neural Network Formation Assay for Mean Firing Rate, Shafer Lab (AID 2284031)
Method in brief: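 Steps: seed rat cortical cells (1.5 x 10^5/well) with laminin on PEI-coated MEA; dose day 0; record DIV 5/7/9/12, full media and compound exchange after DIV 5 and 9 recordings; compute well-mean firing rate AUC.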

[2] = CCTE_Shafer_MEA_dev_per_burst_spike_percent: CCTE's Neural Network Formation Assay for Percent of Spikes in a Burst, Shafer Lab (AID 2284032)
Method in brief: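 Value is trapezoidal AUC over recordings on days 5, 7, 9 and 12 of the well-mean fraction of spikes falling in single-electrode bursts; rat cortical cultures exposed continuously from plating, treatment renewed DIV 5 and 9, fitted downward against DMSO.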

[3] = CCTE_Shafer_MEA_dev_active_electrodes_number: CCTE's Neural Network Formation Assay for Number of Active Electrodes, Shafer Lab (AID 2284040; active = hit-call score of the fitted dose curve at least 0.9, where 1 is the maximum)
Method in brief: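 Counts electrodes per well firing at least 5 spikes/min, recorded on days 5, 7, 9 and 12 in rat cortical cultures dosed continuously from plating (treatment refreshed DIV 5, 9). Value is the area under the curve over recordings, fitted downward relative to DMSO.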

[4] = CCTE_Shafer_MEA_dev_burst_rate: CCTE's Neural Network Formation Assay for Burst Rate, Shafer Lab (AID 2284042)
Method in brief: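 Rat primary cortical cultures on PEI/laminin MEA; compound from plating, re-dosed at DIV 5, 9 media change. Single-electrode bursts/recording length, well mean of active electrodes; AUC over DIV 5–12 recordings; loss-of-signal vs DMSO.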

[5] = CCTE_Shafer_MEA_dev_bursting_electrodes_number: CCTE's Neural Network Formation Assay for Number of Bursting Electrodes, Shafer Lab (AID 2284043; active = hit-call score of the fitted dose curve at least 0.9, where 1 is the maximum)
Method in brief: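 Number of electrodes reaching ≥1 burst every 2 min was recorded at DIV 5, 7, 9 and 12 and collapsed as trapezoidal area under the curve. Cultures were rat cortical neurons on MEA plates, dosed continuously from plating with medium and treatment refreshed on DIV 5 and 9.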

[6] = CCTE_Shafer_MEA_dev_per_burst_interspike_interval: CCTE's Neural Network Formation Assay for Burst Interspike Interval, Shafer Lab (AID 2284044)
Method in brief: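 Spontaneous activity of maturing rat cortical networks is recorded on DIV 5, 7, 9 and 12 under chronic compound exposure beginning at plating. Endpoint: burst interspike interval well-mean, collapsed into trapezoidal AUC and fitted in the negative direction relative to DMSO.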

[7] = CCTE_Shafer_MEA_dev_burst_duration_mean: CCTE's Neural Network Formation Assay for Mean Burst Duration, Shafer Lab (AID 2284045)
Method in brief: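 Mean single-electrode burst duration (first to last spike), averaged over bursting electrodes per well, then integrated as area-under-curve across recordings at days 5, 7, 9 and 12. Rat cortical cultures on MEAs, compound present from plating, refreshed at feeds.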

[8] = CCTE_Shafer_MEA_dev_interburst_interval_mean: CCTE's Neural Network Formation Assay for Mean Interburst Interval, Shafer Lab (AID 2284046);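 note: well-mean interburst interval of bursting electrodes as AUC over four recording days; curve fitted for decrease in interburst interval relative to DMSO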
Method in brief: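 Rat cortical neurons, 1.5 x 10^5 cells/well, 48-well MEA; compound from day 0 through DIV 12, media and treatment renewed DIV 5/9. Recordings DIV 5, 7, 9, 12; well-mean interburst interval → trapezoidal AUC, loss direction vs DMSO.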

[9] = CCTE_Shafer_MEA_dev_inter_network_spike_interval_mean: CCTE's Neural Network Formation Assay for Mean Inter-network Spike Interval, Shafer Lab (AID 2284047)
Method in brief: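 Primary rat cortical neurons on PEI-coated 48-well MEAs (16 electrodes/well) were exposed from plating day 0 to DIV 12, with dosing renewed at DIV 5 and 9. Recordings at DIV 5, 7, 9, 12 were collapsed by trapezoidal AUC, loss-of-signal fit vs DMSO.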

[10] = CCTE_Shafer_MEA_dev_network_spike_peak: CCTE's Neural Network Formation Assay for Mean Number of Electrodes in Network Spike, Shafer Lab (AID 2284049)
Method in brief: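 Rat cortical primary culture, 1.5 x 10^5 cells/well, 48-well MEA (16 electrodes/well). Dosing day 0 through DIV 12, full media/compound exchange DIV 5, 9. AxIS adaptive spike detection; AUC over days 5/7/9/12; loss-of-signal vs DMSO.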

[11] = CCTE_Shafer_MEA_dev_spike_duration_mean: CCTE's Neural Network Formation Assay for Mean Spike Duration, Shafer Lab (AID 2284051);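 note: mean network spike duration pooled as area under curve over DIV 5 to 12 recordings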
Method in brief: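 Rat cortical primary cultures, 48-well MEA (16 electrodes/well); compound from plating, renewed DIV 5, 9. Network spike duration (AxIS adaptive detector) recorded DIV 5/7/9/12, combined as trapezoidal AUC; loss direction vs DMSO.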

[12] = CCTE_Shafer_MEA_dev_network_spike_duration_std: CCTE's Neural Network Formation Assay for Standard Deviation of Network Spike Duration, Shafer Lab (AID 2284052);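 note: hits are decreases in network spike duration SD versus DMSO vehicle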
Method in brief: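 Rat cortical cultures, 1.5 x 10^5 cells/well, exposed continuously from plating to DIV 12 with media/compound renewal at DIV 5, 9. Spontaneous activity recorded DIV 5/7/9/12, AxIS adaptive spike detector; AUC across days; negative direction vs DMSO.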

[13] = CCTE_Shafer_MEA_dev_per_network_spike_spike_number_mean: CCTE's Neural Network Formation Assay for Mean Number of Spikes in a Network Spike, Shafer Lab (AID 2284053)
Method in brief: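 Rat cortical primary cultures on 48-well MEA; compound from day 0, re-dosed with full media change DIV 5, 9. Recorded DIV 5, 7, 9, 12; spikes in 0.05 s window at network-spike peak ÷ total network spikes; AUC; loss vs DMSO.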

[14] = CCTE_Shafer_MEA_dev_per_network_spike_spike_percent: CCTE's Neural Network Formation Assay for Percent of Spikes in a Network Spike, Shafer Lab (AID 2284054)
Method in brief: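 Metric: fraction of spikes falling in a 0.05 s window at network-spike peaks. Recordings were made on days 5, 7, 9 and 12 and collapsed by trapezoidal AUC. Cultures were rat cortical neurons on MEA plates, dosed continuously from plating, re-dosed at media changes.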

[15] = CCTE_Shafer_MEA_dev_mutual_information_norm: CCTE's Neural Network Formation Assay for Mutual Information Normalization, Shafer Lab (AID 2284091)
Method in brief: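 Shared information across electrodes, tracked on days 5, 7, 9 and 12 of network development and collapsed as trapezoidal area under the curve. Rat cortical cultures were treated continuously from plating, with treatment renewed at feeds on DIV 5 and 9; DMSO baseline, negative-direction fit.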

[16] = CCTE_Shafer_MEA_dev_correlation_coefficient_mean: CCTE's Neural Network Formation Assay for Mean Correlation Coefficient, Shafer Lab (AID 2284093)
Method in brief: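 Rat cortical cultures, 1.5 x 10^5 cells/well, dosed from day 0 for 12 days. Spontaneous spikes recorded DIV 5/7/9/12; electrode-pair correlation coefficients averaged, AUC taken. Fit in loss direction vs DMSO.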

[17] = CCTE_Mundy_HCI_Cortical_Synap_Neur_Matur_NeuriteSpotCountPerNeuriteLength: CCTE's Synaptogenesis and Neurite Maturation Assay in rat cortical cells for Neurite Spot Count per Neurite Length, Mundy Lab (AID 2284210)
Method in brief: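 Synaptophysin spots per unit neurite length, measured by automated imaging of MAP2/synaptophysin/Hoechst-stained neurons. Cultures from rat cortex received chemical at DIV 7 with media change through DIV 12; glial growth arrested by AraC at DIV 5; DMSO baseline.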

[18] = CCTE_Mundy_HCI_Cortical_Synap_Neur_Matur_BPCount: CCTE's Synaptogenesis and Neurite Maturation Assay in rat cortical cells for Branch Point Count, Mundy Lab (AID 2284211)
Method in brief: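 HCI read-out of branch points from MAP2/synaptophysin/Hoechst immunofluorescence; rat cortical cultures, AraC DIV 5, dosing DIV 7, fixed DIV 12; fit in positive direction vs DMSO baseline.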

[19] = CCTE_Mundy_HCI_Cortical_NOG_NeuriteCount: CCTE's Neurite Outgrowth Assay in rat cortical cells for Neurite Count, Mundy Lab (AID 2284212);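 note: cells fixed about two days after chemical exposure began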
Method in brief: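 Rat cortical primary cells; compound added 2 h post-plating, 1/10 dilution of working solution. Anti-betaIII-tubulin/AF488 ICC; ArrayScan neurite count vs DMSO.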

[20] = CCTE_Mundy_HCI_Cortical_NOG_NeuriteLength: CCTE's Neurite Outgrowth Assay in rat cortical cells for Neurite Length, Mundy Lab (AID 2284213)
Method in brief: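 First, rat primary cortical cells were plated and, 2 h later, given test chemical as a 1/10 dilution. Finally, βIII-tubulin immunostaining enabled automated imaging of neurite length.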

[21] = CCTE_Mundy_HCI_Cortical_Synap_Neur_Matur_NeuriteLength: CCTE's Synaptogenesis and Neurite Maturation Assay in rat cortical cells for Neurite Length, Mundy Lab (AID 2284214)
Method in brief: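 Cultures of rat primary cortical cells received chemical at DIV 7 and were fixed at DIV 12, after glial arrest with AraC at DIV 5. Neurite length was measured by automated imaging of MAP2 immunofluorescence.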

[22] = CCTE_Mundy_HCI_Cortical_Synap_Neur_Matur_NeuriteSpotCountPerNeuron: CCTE's Synaptogenesis and Neurite Maturation Assay in rat cortical cells for Neurite Spot Count per Neuron Count, Mundy Lab (AID 2284215)
Method in brief: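 Developing rat cortical neurons, with glia suppressed by AraC, are exposed to chemicals from DIV 7 to DIV 12. Automated fluorescence imaging of MAP2-labelled neurites and synaptophysin puncta yields a count per neuron, normalised against DMSO wells.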

[23] = CCTE_Mundy_HCI_Cortical_Synap_Neur_Matur_SynapseCount: CCTE's Synaptogenesis and Neurite Maturation Assay in rat cortical cells for Synapse Count, Mundy Lab (AID 2284218)
Method in brief: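 Cells were plated, allowed 2 hr to attach, treated with AraC at DIV 5, then exposed to chemicals from DIV 7 until DIV 12. After fixation and MAP2/synaptophysin immunolabelling, synapses per neuron were quantified by automated imaging against DMSO.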

[24] = CCTE_Mundy_HCI_hN2_NOG_NeuronCount: CCTE's Neurite Outgrowth Assay in human hN2 cells for Neuron Count, Mundy Lab (AID 2284221; active = hit-call score of the fitted dose curve at least 0.9, where 1 is the maximum)
Method in brief: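 Read-out is the number of betaIII-tubulin-positive neurons imaged by automated high-content analysis, with DMSO as negative control.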

[25] = CCTE_Mundy_HCI_Cortical_Synap_Neur_Matur_NeuriteCount: CCTE's Synaptogenesis and Neurite Maturation Assay in rat cortical cells for Neurite Count, Mundy Lab (AID 2284222);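 note: exposure from day 7 to day 12 in vitro with readout at day 12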
Method in brief: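 Primary rat cortical cells were plated, treated with AraC at DIV 5, then exposed to chemicals from DIV 7 through DIV 12. After fixation and immunostaining for MAP2 and synaptophysin, imaging quantified neurites, with DMSO as the negative control.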

[26] = CCTE_Mundy_HCI_Cortical_Synap_Neur_Matur_CellBodySpotCount: CCTE's Synaptogenesis and Neurite Maturation Assay in rat cortical cells for Cell Body Spot Count, Mundy Lab (AID 2284223)
Method in brief: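 Chemicals were applied to AraC-treated rat primary cortical cells at DIV 7 and measured at DIV 12. Fixed cells were labelled for MAP2, synaptophysin and nuclei, and high-content imaging gave cell body synaptophysin spot counts per neuron relative to DMSO.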

[27] = CCTE_Mundy_HCI_Cortical_NOG_NeuronCount: CCTE's Neurite Outgrowth Assay in rat cortical cells for Neuron Count, Mundy Lab (AID 2284236; active = hit-call score of the fitted dose curve at least 0.9, where 1 is the maximum;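 note: neurons counted by imaging betaIII-tubulin and Hoechst stained cortical cells; cells exposed to compound for about 48 hours before fixation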)
Method in brief: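 Read-out: neuron number by high-content imaging of betaIII-tubulin (Alexa Fluor-488) and Hoechst-labelled rat primary cortical cells.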

[28] = CCTE_Mundy_HCI_Cortical_NOG_BPCount: CCTE's Neurite Outgrowth Assay in rat cortical cells for Branch Point Count, Mundy Lab (AID 2284237)
Method in brief: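 Measured 50.33 h after dosing, this morphology endpoint uses rat primary cortical cultures labelled for betaIII-tubulin. Branch points are quantified by high-content imaging, with DMSO as negative control and baseline.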

[29] = CCTE_Mundy_HCI_hNP1_Casp3_7: CCTE's Caspase-Glo 3/7 Assay in human neuroprogenitor cells for Apoptosis, Mundy Lab (AID 2284240)
Method in brief: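 Apoptosis is scored by activated caspase-3/7 luminescence in WA09-derived neural progenitor cells, measured 26.5 h after chemical dosing. Values represent gain of signal relative to DMSO vehicle.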

[30] = CCTE_Mundy_HCI_hNP1_CellTiter: CCTE's Cell Titer-Glo 2 Assay in human neuroprogenitor cells for Viability, Mundy Lab (AID 2284241; active = hit-call score of the fitted dose curve at least 0.9, where 1 is the maximum)
Method in brief: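 Human neural progenitor cells (hNP1, WA09-derived) were plated on poly-L-ornithine/laminin and grown 40 to 44 hours at 37 °C, 5% CO2 before chemical addition. Twenty-four hours later, ATP was measured by CellTiter-Glo luminescence; loss of signal versus DMSO indicates reduced viability.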

[31] = CCTE_Mundy_HCI_Cortical_Synap_Neur_Matur_NeuronCount: CCTE's Synaptogenesis and Neurite Maturation Assay in rat cortical cells for Neuron Count, Mundy Lab (AID 2284242; active = hit-call score of the fitted dose curve at least 0.9, where 1 is the maximum;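 note: neuron number from Hoechst nuclei and MAP2 staining by high-content imaging; hits reduce neuron count versus DMSO baseline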)
Method in brief: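 Cortical cells from rat are plated, treated with AraC at DIV 5, and exposed to test chemicals with a media change at DIV 7. At DIV 12 they are fixed and immunostained (MAP2, synaptophysin), and imaged neuron counts are compared against DMSO controls.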

[32] = Tanguay_ZF_120hpf_MUSC: Oregon State University Tanguay Lab 120 Hour Post-fertilization zebrafish Assay for Muscle Malformation (AID 2284401)
Method in brief: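 Scored as a binary brightfield endpoint at 120 hpf, fitted versus DMSO. Single dechorionated wild-type (Tropical 5D) zebrafish embryos per well, statically exposed at 28C from 6 hpf onward with final DMSO 0.64%.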

Measured: AC50

C[C@H](N)Cc1ccccc1
active: [31] 43.6 nM
not listed: [32]
inactive: all other assays above

NCC(F)(F)C(F)(F)C(F)(F)C(F)(F)F
inactive: [32]

FC(F)(F)C(F)(F)C(F)(F)C(F)(F)CCI
inactive: [32]
